Results: PubChem BioAssay (NCATS)
Records with an inconclusive call do not appear. Values without a mark were called inactive. Activity calls are given as the source filed them. Calls come from the whole dose curve; as a rule, active = well fitted cell-killing curve with a large enough effect; inconclusive = small, poorly fitted or top-dose-only effect; inactive = flat fitted curve, though single readings scatter.

Test: Cell Viability - LYMP2-013 (AID 970);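 note: 0% = DMSO only and full inhibition = tetraoctylammonium bromide control; nearly all actives have a fitted effect of over 55% in size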
Conditions: LYMP2-013 lymphoblastoid cells viability; series mostly up to 92.2 µM; activity change, negative = cytotoxic: at the top concentration
Source text: NIH Chemical Genomics Center [NCGC]
NIH Molecular Libraries Screening Centers Network [MLSCN]
National Institutes of Environmental Health Sciences [NIEHS]
National Toxicology Program [NTP]
We have developed a 1536-well cell-based assay for quantitative high throughput screening (qHTS) against a number of cell lines to determine in vitro cytotoxicity of small molecules. This particular assay uses a human lymphoblastoid cell line (LYMP2-013) purchased from Coriell Institute for Medical Research.
NCGC Assay Protocol Summary:
The CellTiter-Glo luminescent cell viability assay (Promega) is a homogeneous method to measure the number of viable cells in culture. The end point readout of this assay is based on quantitation of intracellular ATP, an indicator of metabolic activity, using the luciferase reaction. Luciferase catalyzes the oxidation of beetle Luciferin to oxyluciferin and light in the presence of ATP. The luminescent signal is proportional to amount of ATP present.
Using the CellTiter-Glo luminescent cell viability assay, the amount of cellular ATP was measured in the lymphoblastoid cell line with complete culture medium following compound treatment for 24 hours. The assay was performed in opaque white Kalypsys 1536-well plates. In the screen, tetraoctylammonium bromide was used as positive control. Library compounds were measured for their ability to cause acute toxicity in the cell line, as reflected by a decrease in intracellular ATP levels, in a concentration-dependent manner. […] AC50 values were determined from concentration-response data modeled with the standard Hill equation.
qHTS protocol for CellTiter Glo lymphoblastoid cellular assay
[Step] [Parameter] [Value] [Description]
1. Reagent; 5 uL; 2500 lymphoblastoid cells/well
2. Time; 5 hr; 37 C incubation
4. Controls; 23 nL; Tetraoctylammonium bromide 6.4pM to 92 uM
5. Time; 24 hr; 37 C incubation
6. Reagent; 5 uL; CellTiter Glo reagent
7. Time; 30 min; Room Temperature
8. Detection; Luminescence; Viewlux plate reader
Keywords: cell viability, cytotoxicity, lymphoblastoid cell line, luminescence, NTPHTS, NTPHTS_NCGC, NIEHS, DSSTox, MLSMR, MLSCN, NIH Roadmap, qHTS, NCGC

First: Nc1c2c(nc3ccccc13)CCCC2
Second: CCC1(c2ccccc2)C(=O)NCNC1=O
The “activity change, negative = cytotoxic” value of the first is higher: -9.15% for the first, -10.6% for the second.

Going from `O=c1c(-c2ccc(O)cc2)coc2cc(O)cc(O)c12` to `Cc1ccc(-c2cc(C(F)(F)F)nn2-c2ccc(S(N)(=O)=O)cc2)cc1`, the “activity change, negative = cytotoxic” value rises from -20.4% to -14.3%.

Compared with `Nc1ccn([C@H]2CC[C@@H](CO)O2)c(=O)n1`, `Cc1cn([C@H]2C[C@H](N=[N+]=[N-])[C@@H](CO)O2)c(=O)[nH]c1=O` is lower in “activity change, negative = cytotoxic” value: 0.828% for the first, -4.4% for the second.

First: COc1ccc2[nH]cc(CCNC(C)=O)c2c1
Second: N[C@@H](Cc1c[nH]c2ccc(O)cc12)C(=O)O
The “activity change, negative = cytotoxic” value of the first is lower: -11% for the first, -10.5% for the second.

Going from `O=c1[nH]cc(F)c(=O)[nH]1` to `Cn1c(=O)c2[nH]cnc2n(C)c1=O`, the “activity change, negative = cytotoxic” value rises from -22.7% to -6.54%.

Compared with `NS(=O)(=O)c1cc2c(cc1Cl)NCNS2(=O)=O`, `Clc1ccc(C(c2ccccc2Cl)C(Cl)Cl)cc1` (stereo not drawn) is lower in “activity change, negative = cytotoxic” value: -3.07% for the first, -24.1% for the second.

Going from `COc1ccc2c(c1)c(CC(=O)O)c(C)n2C(=O)c1ccc(Cl)cc1` to `COc1cc2c(c(OC)c1OC)-c1ccc(OC)c(=O)cc1[C@@H](NC(C)=O)CC2`, the “activity change, negative = cytotoxic” value falls from 3.71% to -28.3%.

Compared with `NCCS(=O)(=O)O`, `Cn1c(=O)c2c(ncn2C)n(C)c1=O` is lower in “activity change, negative = cytotoxic” value: 0.166% for the first, -5.39% for the second.

With `CC(C)NCC(O)c1ccc(O)c(O)c1` (stereo not drawn) the “activity change, negative = cytotoxic” value was -7.15%.

With `Cc1cn([C@H]2C=C[C@@H](CO)O2)c(=O)[nH]c1=O` the outcome was “inactive”.
